The record followed here is PubChem BioAssay (NCATS).

Inconclusive results are not listed. Where a call stands in place of a potency, no number is given. The source made the active and inactive calls. Calls come from the whole dose curve; as a rule, active = well fitted inhibition curve with a large enough effect; inconclusive = small, poorly fitted or top-dose-only effect; inactive = flat fitted curve, though single readings scatter. Where a SMILES comes first, the peptide text is derived from it. Bridges are numbered along the chain shown (N, C = ends). [ ]: non-standard residue; d: D form. The star is where a group is joined. Dab(CH2SO3H) = N[C@@H](CCNCS(=O)(=O)O)C(=O)O; X3 = CC[C@@H](C)CCCCC(=O)*; Dab = NCC[C@H](N)C(=O)O
Potency is the fitted concentration of half-maximal effect.

Voltage-gated inwardly rectifying potassium channel KCNH2 (Homo sapiens), sequence (Q12809 whole entry, looked up): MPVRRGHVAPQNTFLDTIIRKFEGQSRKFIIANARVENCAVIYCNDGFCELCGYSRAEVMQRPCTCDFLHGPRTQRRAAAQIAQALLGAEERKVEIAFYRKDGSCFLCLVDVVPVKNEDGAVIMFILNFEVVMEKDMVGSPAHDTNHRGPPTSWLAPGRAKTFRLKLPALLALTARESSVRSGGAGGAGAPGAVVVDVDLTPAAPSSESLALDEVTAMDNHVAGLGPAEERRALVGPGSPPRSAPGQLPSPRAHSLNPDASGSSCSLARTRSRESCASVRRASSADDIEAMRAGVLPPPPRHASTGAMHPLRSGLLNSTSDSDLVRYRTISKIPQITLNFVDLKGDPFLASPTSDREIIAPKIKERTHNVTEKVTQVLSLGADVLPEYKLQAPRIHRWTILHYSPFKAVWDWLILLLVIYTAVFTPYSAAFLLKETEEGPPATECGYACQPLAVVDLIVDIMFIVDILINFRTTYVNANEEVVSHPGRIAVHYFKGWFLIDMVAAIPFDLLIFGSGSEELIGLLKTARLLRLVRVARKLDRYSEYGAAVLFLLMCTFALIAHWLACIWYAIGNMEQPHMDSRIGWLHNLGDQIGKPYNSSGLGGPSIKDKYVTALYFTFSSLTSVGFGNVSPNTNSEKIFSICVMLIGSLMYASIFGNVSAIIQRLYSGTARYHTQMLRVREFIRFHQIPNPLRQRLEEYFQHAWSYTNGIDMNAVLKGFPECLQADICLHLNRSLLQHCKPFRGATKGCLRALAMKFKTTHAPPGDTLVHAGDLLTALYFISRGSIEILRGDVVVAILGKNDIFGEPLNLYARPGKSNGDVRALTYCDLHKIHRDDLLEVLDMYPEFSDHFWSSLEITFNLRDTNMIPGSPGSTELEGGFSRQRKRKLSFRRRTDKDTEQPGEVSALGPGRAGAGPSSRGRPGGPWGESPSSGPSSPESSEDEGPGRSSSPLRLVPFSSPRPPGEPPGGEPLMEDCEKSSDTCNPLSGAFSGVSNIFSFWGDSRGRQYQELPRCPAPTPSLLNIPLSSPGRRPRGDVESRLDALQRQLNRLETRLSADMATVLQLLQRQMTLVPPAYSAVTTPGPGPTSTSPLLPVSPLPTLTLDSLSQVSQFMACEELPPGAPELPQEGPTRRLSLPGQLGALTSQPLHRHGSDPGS

The assay deals with Voltage-gated inwardly rectifying potassium channel KCNH2 (Homo sapiens) (UniProt Q12809). The assay can be described thus: qHTS Assay for Small Molecule Inhibitors of the Human hERG Channel Activity (AID 588834).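 Note: lower thallium flux fluorescence means stronger hERG block; nearly all actives have a fitted effect of over 50% in size.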 The conditions noted are these: U2OS BacMam hERG, FluxOR thallium flux fluorescence; series mostly up to 46.1 µM. The method, boiled down:
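Thallium serves as surrogate for K+ influx through BacMam-delivered hERG in U2OS cells. Compounds are added for about 10 minutes after dye loading; stimulation buffer then starts flux, monitored kinetically on FDSS.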
In general terms: qHTS replaces the single test concentration by a dilution series.
With `COc1cc2c(cc1O)CCN[C@]21CS[C@@H]2c3c(OC(C)=O)c(C)c4c(c3[C@H](COC1=O)N1[C@@H]2[C@H]2c3c(cc(C)c(OC)c3O)C[C@@H]([C@@H]1O)N2C)OCO4`, the Potency entry is “inactive”. As to `CC[C@@H](C)CCCCC(=O)N[C@@H](CCNCS(=O)(=O)O)C(=O)N[C@H](C(=O)N[C@@H](CCNCS(=O)(=O)O)C(=O)N[C@H]1CCNC(=O)[C@H]([C@@H](C)O)NC(=O)[C@H](CCNCS(=O)(=O)O)NC(=O)[C@H](CCNCS(=O)(=O)O)NC(=O)[C@H](CC(C)C)NC(=O)[C@@H](CC(C)C)NC(=O)[C@H](CCNCS(=O)(=O)O)NC1=O)[C@@H](C)O` (X3-[Dab(CH2SO3H)]T[Dab(CH2SO3H)][Dab][Dab(CH2SO3H)][dL]L[Dab(CH2SO3H)][Dab(CH2SO3H)]T; lactam 4-C), the Potency result is “inactive”. Consider `CN1CCC(CN2c3ccccc3Sc3ccccc32)C1` (stereo not drawn), for which the Potency was 12.6 µM (active). Take `OCC(S)CS` (stereo not drawn): the Potency result was “inactive”. For `CC1(C)S[C@@H]2[C@H](NC(=O)C(C(=O)O)c3ccsc3)C(=O)N2[C@H]1C(=O)O` (stereo partly drawn), the Potency entry is “inactive”.

With `Cc1cc(CC(C)CC(C)(C)C)n(O)c(=O)c1` (stereo not drawn) (tested in a mixture with another compound), the Potency result was “inactive”.

On to `CO[C@H]1C=CO[C@@]2(C)Oc3c(C)c(O)c4c(O)c(c(/C=N/N5CCN(C6CCCC6)CC5)c(O)c4c3C2=O)NC(=O)/C(C)=C\C=C[C@H](C)[C@H](O)[C@@H](C)[C@@H](O)[C@@H](C)[C@H](OC(C)=O)[C@@H]1C`, for which the Potency result was “inactive”. For `CC[C@H]1OC(=O)C[C@@H](O)[C@H](C)[C@@H](O[C@@H]2O[C@H](C)[C@@H](O)[C@H](N(C)C)[C@H]2O)[C@@H](CCN2C[C@H](C)C[C@H](C)C2)C[C@@H](C)C(=O)/C=C/C(C)=C/[C@@H]1CO[C@@H]1O[C@H](C)[C@@H](O)[C@@H](OC)[C@H]1OC` the value was “inactive”; for `CO[C@H]1C=CO[C@@]2(C)Oc3c(C)c(O)c4c(O)c(c5c(nc6cc(C)ccn65)c4c3C2=O)NC(=O)/C(C)=C\C=C[C@H](C)[C@H](O)[C@@H](C)[C@@H](O)[C@@H](C)[C@H](OC(C)=O)[C@@H]1C`, “inactive”. For `CCOC(=O)O[C@]1(C(=O)COC(=O)CC)CC[C@H]2[C@@H]3CCC4=CC(=O)C=C[C@]4(C)[C@H]3[C@@H](O)C[C@@]21C` the value was “inactive”.

As for `N[C@H](C(=O)O)[C@@H]1CC(Cl)=NO1`, the Potency result was “inactive”. `C[C@@H]1[C@H](O)[C@@H](C)/C=C/C=C\C=C\C=C\C=C\C=C\C=C\[C@H](O[C@@H]2O[C@H](C)[C@@H](O)[C@H](N)[C@@H]2O)C[C@@H]2O[C@](O)(C[C@@H](O)C[C@@H](O)[C@H](O)CC[C@@H](O)C[C@@H](O)CC(=O)O[C@H]1C)C[C@H](O)[C@H]2C(=O)O` (stereo in doubt): the Potency result is “inactive”. Consider `CC(=O)O[C@]1(C(C)=O)CC[C@H]2[C@@H]3CCC4=CC(=O)CC[C@]4(C)[C@@]3(F)[C@@H](O)C[C@@]21C`, for which the Potency result was “inactive”.
